Data: PubChem BioAssay
Values joined by “and” are separate entries in the source; they are usually repeats but may differ in a detail not shown here. Equal values may be shown once. Active and inactive are the calls of the source.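 Rule for the calls, unless noted: active = inhibition at or above 50% relative to wild type and mutant plate controls; inactive = inhibition below 50%.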

Experiments:
[1] = inhibitors of TNFa-induced NFkB p65 translocation, primary screen, imaging, HUVEC, MLSMR starter and 10KST1 sets (AID 438;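 active = inhibition above 20% together with a positive visual image hit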;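 note: compound added about 3h40 before a 20 min TNFalpha stimulation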;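 for inhibition: signal is the nuclear over cytoplasmic p65 intensity ratio per well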); details: HUVEC TNFa-induced p65 nuclear translocation; cell count: measured here: nuclei count (cytotoxicity indicator), at 2.08 µM; inhibition: at 2 µM, stronger effect = higher value, 0% TNFa-plus-vehicle, 100% no-TNFa wells
[2] = inhibitors of mutant huntingtin aggregation, primary screen, imaging, exon1htt(103Q)mCFP cells, high-content imaging (AID 483;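 active = visual image review flags a hit and inhibition of aggregation exceeds 20%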;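 note: compound exposure lasted 3 days before fixation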;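 for nuclei count: percent of the per-plate median nuclei count of sample wells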); details: exon1htt(103Q)mCFP cell line, aggregate imaging, at 2 µM; inhibition of aggregation: stronger effect = higher value; nuclei count: measured here: cell count, toxicity
[3] = inhibitors of E-selectin induction by TNFa, primary screen, imaging, HUVEC, immunofluorescence, MLSMR starter and 10KST1 sets (AID 487;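 active = visually confirmed hit in the image check and inhibition above 20%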;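 for inhibition: signal is fraction of cell area covered by stained E-selectin grains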;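 for nuclei count: 100% = median nuclei count of all wells on the same plate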); details: HUVEC TNFalpha-induced E-selectin immunofluorescence imaging, at 2 µM; inhibition: stronger effect = higher value; nuclei count: measured here: cell number, toxicity
[4] = DUSP6 inhibitors restoring Erk phosphorylation by chemical complementation, primary imaging in DUSP6-transfected HeLa (AID 609;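 active = compounds giving at least 50% inhibition in the cell-based MKP-3 phosphatase rescue imaging test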;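 for inhibition: phospho-Erk level distribution per well compared with pooled transfected vehicle control wells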); details: HeLa MKP-3 transfected, phospho-Erk imaging KS statistic, at 10 µM, cells stimulated with TPA for 15 min
[5] = molecular target: Dual specificity protein phosphatase 6 (Homo sapiens) (UniProt Q16828); test: as above; details: HeLa MKP-3 transfected, phospho-Erk imaging KS statistic; at 10 µM; stronger effect = higher value; cells stimulated with TPA for 15 min
[6] = molecular target: Voltage-gated potassium channel subunit beta-2 (Rattus norvegicus) (UniProt P62483); test: KvBeta enzyme negative modulators, primary screen, biochemical, NADPH fluorescence (AID 622;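 active = fluorescence slope higher than the sample average by over 3 SD, cut at about -0.22 in these data, passing the limit was not always enough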;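 note: slope of raw intensity against log time taken from 70 to 1610 s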); details: recombinant KvBeta, 4-cyanobenzaldehyde reduction, at 10 µM, stronger effect = higher value
[7] = molecular target: Voltage-gated potassium channel subunit beta-2 (Rattus norvegicus) (UniProt P62483); test: KvBeta positive modulators, primary screen, biochemical, NADPH fluorescence (AID 623;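 active = NADPH fluorescence slope more negative than the mean of all samples by about 3 SD, 99.7% confidence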;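 note: fluorescence intensity change per second fitted from 20 to 320 s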); details: Recombinant KvBeta, NADPH fluorescence decrease slope, 10 min; at 10 µM; stronger effect = lower value
[8] = molecular target: Alpha-2C adrenergic receptor (Homo sapiens) (UniProt P18825); test: modulators of alpha2C/GIRK thallium flux, primary screen, cell-based, HEK293 alpha2C/GIRK1/2 (AID 624;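 active = fluorescence slope after compound addition differing from the mean of all screened samples at 99.7% confidence, in either direction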;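 note: slope of fluorescence ratio to pre-addition baseline per second over 15 to 24 s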); details: thallium flux BTC fluorescence, at 10 µM, actives lie on both sides
[9] = inhibitors of larval lipid processing in zebrafish, primary screen, whole organism, PED6 fluorescence, gall bladder and intestine (AID 686;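 active = a full or partial loss of lipid-probe fluorescence in the fish gall bladder, intestine or both, judged by eye; inactive = no fluorescence loss, or compound toxic to the fish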;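 note: larvae 5 to 7 days old with five fish per well; signal comes from phospholipase A2 cleavage of quenched PED6 carried via bile; overnight exposure to compound and PED6 before scoring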); details: Zebrafish larvae PED6 lipid processing, fluorescence scoring; screened at 20 µM (by protocol)
[10] = inhibitors of Chlamydomonas gravitaxis, primary screen, whole organism, Chlamydomonas reinhardtii, WT vs cilia-less mutant, absorbance, 96-well (AID 463189); details: OD600 absorbance, 2 days, at 10 µM, stronger effect = higher value;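 note: 0% = wild type cc124 cells in DMSO and 100% = ciliumless bld1 mutant cells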
[11] = inhibitors of Sendai virus-induced IRF3 signaling, primary screen, TLR/RLR signaling modifier project, cell-based, Sendai virus stimulus, luciferase, 10K MLSCN set (AID 602276;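 active = inhibition at or above 50% at 10 µM; inactive = inhibition below 50%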;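 note: firefly luciferase from ISG56 promoter only with Renilla not read in this screen; 0% = Sendai virus plus DMSO and 100% = medium plus DMSO without virus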); details: HEK293 RL24 IRF3 luciferase reporter, at 10 µM, stronger effect = higher value
[12] = inhibitors of poly I:C-induced TLR3 signaling, primary screen, cell-based, poly I:C stimulus, luciferase, 10K MLSCN set (AID 602277;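 active = inhibition of the reporter signal at or above 50%; inactive = inhibition below 50%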); details: HEK293-TLR3 RL24 IRF3 luciferase reporter, at 10 µM, stronger effect = higher value
[13] = measured here: cell density z-score
[14] = measured here: nuclear c-Myc green intensity z-score
[15] = measured here: nuclear pErk red intensity z-score, stronger effect = higher value

Sequence of Alpha-2C adrenergic receptor (Homo sapiens) (P18825 whole entry, looked up): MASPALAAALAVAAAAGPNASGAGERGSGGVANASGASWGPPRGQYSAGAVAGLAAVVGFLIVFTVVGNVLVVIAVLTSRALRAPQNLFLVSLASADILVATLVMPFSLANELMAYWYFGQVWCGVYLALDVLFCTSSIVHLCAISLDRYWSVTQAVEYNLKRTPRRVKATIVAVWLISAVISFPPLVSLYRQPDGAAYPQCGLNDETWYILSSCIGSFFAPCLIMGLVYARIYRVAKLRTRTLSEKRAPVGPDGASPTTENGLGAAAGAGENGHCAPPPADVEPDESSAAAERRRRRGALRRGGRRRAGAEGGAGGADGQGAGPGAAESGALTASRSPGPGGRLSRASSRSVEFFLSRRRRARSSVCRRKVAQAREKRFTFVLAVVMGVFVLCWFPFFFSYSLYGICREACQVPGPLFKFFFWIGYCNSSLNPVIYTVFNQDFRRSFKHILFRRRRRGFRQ
Sequence of Dual specificity protein phosphatase 6 (Homo sapiens) (Q16828 whole entry, looked up): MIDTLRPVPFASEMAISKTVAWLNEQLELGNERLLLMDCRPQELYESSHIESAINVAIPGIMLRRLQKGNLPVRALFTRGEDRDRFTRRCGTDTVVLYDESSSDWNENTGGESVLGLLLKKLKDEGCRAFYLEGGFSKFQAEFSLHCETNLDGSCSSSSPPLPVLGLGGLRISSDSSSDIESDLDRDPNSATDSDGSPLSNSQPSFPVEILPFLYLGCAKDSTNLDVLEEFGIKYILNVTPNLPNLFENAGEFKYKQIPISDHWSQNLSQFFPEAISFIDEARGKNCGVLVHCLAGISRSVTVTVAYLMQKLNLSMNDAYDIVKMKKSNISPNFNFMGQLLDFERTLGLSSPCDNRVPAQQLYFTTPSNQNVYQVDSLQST
Sequence of Voltage-gated potassium channel subunit beta-2 (Rattus norvegicus) (P62483 whole entry, looked up): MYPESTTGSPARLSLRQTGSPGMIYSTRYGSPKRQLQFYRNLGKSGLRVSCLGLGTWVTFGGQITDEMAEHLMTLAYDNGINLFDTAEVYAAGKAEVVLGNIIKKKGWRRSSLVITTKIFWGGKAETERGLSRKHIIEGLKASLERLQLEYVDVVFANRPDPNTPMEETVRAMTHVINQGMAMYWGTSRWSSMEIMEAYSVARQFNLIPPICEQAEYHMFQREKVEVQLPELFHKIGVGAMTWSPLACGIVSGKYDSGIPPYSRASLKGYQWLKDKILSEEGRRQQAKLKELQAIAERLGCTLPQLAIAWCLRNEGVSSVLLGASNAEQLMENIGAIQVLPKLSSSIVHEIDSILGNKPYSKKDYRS

SMILES | cell count [1] | inhibition [1] | inhibition of aggregation [2] | nuclei count [2] [%] | inhibition [3] | nuclei count [3] [%] | z-score [4, 13] | z-score [4, 14] | z-score [4, 15] | inhibition [5] | fluorescence slope [6] | NADPH fluorescence slope [7] | slope [8] | outcome [9] | inhibition [10] | inhibition [11] | inhibition [12]
CN(C)[C@@H]1C(=O)C(C(N)=O)=C(O)[C@@]2(O)C(=O)C3=C(O)c4c(O)ccc(Cl)c4[C@@H](O)[C@H]3C[C@@H]12 | 524 | -3% (inactive) | 77.8% (active) | 96.8 | -35.1% (inactive) | 93 | 0.892 | 0.579 | -1.42 | 9.37% (inactive) | -0.537 (inactive) | -2.5e-05 (inactive) | 0.00572 (inactive) | active; no signal in intestine only | 54.1% (active) and 88% (active) | 17.1% (inactive) | 24.2% (inactive)
O=C(O)CCN(CCC(=O)O)c1nnc(SCc2ccccc2)s1 | 428 | 4% (inactive) | -9.5% (inactive) | 108 | -187% (inactive) | 136 | 0.906 | -0.398 | -0.408 | -3.98% (inactive) | -0.393 (inactive) | -6e-05 (inactive) | 0.0059 (inactive) | inactive | -1.99% (inactive) | 18.7% (inactive) | 25.8% (inactive)
CC(=O)OCC(=O)[C@@]1(O)CC[C@H]2[C@@H]3CCC4=CC(=O)CC[C@]4(C)[C@H]3[C@@H](O)C[C@@]21C | 652 | 2.9% (inactive) | -9.2% (inactive) | 82.8 | -99.5% (inactive) | 121 | -2.38 | 1.32 | 1.76 | 10.2% (inactive) | -0.454 (inactive) | -5.2e-05 (inactive) | 0.00445 (inactive) | inactive | 17.2% (inactive) | 2.51% (inactive) | 28.7% (inactive)
CCOC(=O)C1CSc2[nH]c(=O)sc2C1c1ccccc1 (configuration not stated) | 537 | -1.3% (inactive) | -4% (inactive) | 126 | -19.3% (inactive) | 144 | 0.417 | -0.0363 | 0.692 | -1.12% (inactive) | -0.378 (inactive) | -6.9e-05 (inactive) | 0.00596 (inactive) | inactive | -4.31% (inactive) | 5.91% (inactive) | 99.1% (active)
C(=C\c1ccccc1)/CN1CCN(C(c2ccccc2)c2ccccc2)CC1 | 635 | -9.5% (inactive) | -21.5% (inactive) | 107 | -95.1% (inactive) | 131 | 0.835 | -0.254 | 0.957 | 11.3% (inactive) | -0.448 (inactive) | -6.1e-05 (inactive) | 0.00492 (inactive) | inactive | 126% (active) and 125% (active) | 9.39% (inactive) | 26.9% (inactive)
O=C(O)c1cc(-c2ccccc2)nc2ccccc12 | 572 | -5.1% (inactive) | -4.1% (inactive) | 92.2 | -66.9% (inactive) | 121 | 0.461 | 0.0575 | -0.708 | -0.493% (inactive) | -0.459 (inactive) | -5.4e-05 (inactive) | 0.00561 (inactive) | inactive | -8.89% (inactive) | 5.39% (inactive) | 34.2% (inactive)
COC1=CC(=O)CC(C)C12Oc1c(Cl)c(OC)cc(OC)c1C2=O (configuration not stated) | 555 | -5% (inactive) | 6.9% (inactive) | 105 | -16.1% (inactive) | 122 | -1.48 | -1.27 | 1.79 | -8.38% (inactive) | -0.459 (inactive) | -3.3e-05 (inactive) | 0.00463 (inactive) | inactive | -7.52% (inactive) | 22.1% (inactive) | 38.6% (inactive)
OC(CCCN1CCC(O)(c2ccc(Cl)cc2)CC1)c1ccc(F)cc1 (configuration not stated) | 686 | -2.4% (inactive) | -13.4% (inactive) | 116 | -82.7% (inactive) | 118 | 1.1 | 0.439 | -0.848 | 14.6% (inactive) | -0.468 (inactive) | -6.6e-05 (inactive) | 0.00402 (inactive) | inactive | 20.5% (inactive) | 12.8% (inactive) | 40.2% (inactive)
CCOC(=O)c1[nH]c2ccccc2c1NC(=O)CCN1CCN(C(=O)OCC)CC1 | 626 | -1.9% (inactive) | -2.8% (inactive) | 104 | 1% (inactive) | 144 | -1.64 | 0.13 | 1.55 | -5.26% (inactive) | -0.344 (inactive) | -4.4e-05 (inactive) | 0.00527 (inactive) | inactive | -5.66% (inactive) | 14.7% (inactive) | 19.4% (inactive)
Cc1cn([C@H]2C[C@H](N=[N+]=[N-])[C@@H](CO)O2)c(=O)[nH]c1=O | 663 | -4% (inactive) | 1.9% (inactive) | 102 | -133% (inactive) | 128 | -0.406 | -0.912 | 2.26 | -6.41% (inactive) | -0.476 (inactive) | 3.5e-07 (inactive) | 0.00535 (inactive) | inactive | -6.84% (inactive) | 17.8% (inactive) | 37% (inactive)
CC(C)Sc1nc(N2CCCC2)c2c(c1C#N)CC(C)(C)OC2 | 547 | -6.2% (inactive) | 15.4% (inactive) | 73.8 | -59.4% (inactive) | 126 | 1.33 | -1.33 | -0.539 | 24.4% (inactive) | -0.386 (inactive) | 4.7e-06 (inactive) | 0.00612 (inactive) | inactive | 48.4% (inactive) | 14% (inactive) | 18.1% (inactive)
O=C1CC(c2ccccc2)NC(=O)N1 (configuration not stated) | 692 | -11.2% (inactive) | 15.5% (inactive) | 100 | 23% (inactive) | 127 | -1.04 | -0.999 | 0.572 | 9.39% (inactive) | -0.454 (inactive) | -0.000279 (inactive) | 0.0044 (inactive) | inactive | -8.12% (inactive) | 11% (inactive) | 23.5% (inactive)
Cn1c(=O)c2[nH]cnc2n(C)c1=O | 656 | -1.4% (inactive) | 12.3% (inactive) | 83.7 | -74.2% (inactive) | 142 | -0.0459 | 0.0873 | -0.896 | 19% (inactive) | -0.453 (inactive) | -2.6e-05 (inactive) | 0.00501 (inactive) | inactive | -1.38% (inactive) and -11.3% (inactive) | 6.67% (inactive) | 32.1% (inactive)
CCOC(=O)CSc1nc(N)c2c3c(sc2n1)CCCC3 | 682 | -4.4% (inactive) | -8.1% (inactive) | 97.3 | 5.9% (inactive) | 146 | -0.0379 | 1.11 | -0.851 | -3.95% (inactive) | -0.363 (inactive) | -5.9e-05 (inactive) | 0.0064 (inactive) | inactive | -8.25% (inactive) | 12.5% (inactive) | 4.94% (inactive)
COc1cccc(N2CCN(c3ncnc4c3[nH]c3ccc(F)cc34)CC2C)c1 (configuration not stated) | 342 | -7% (inactive) | 10.9% (inactive) | 92.8 | 11.4% (inactive) | 127 | 0.762 | 0.103 | -1.52 | -3.5% (inactive) | -0.393 (inactive) | -9.3e-05 (inactive) | 0.00384 (inactive) | inactive | 25.3% (inactive) | 2.95% (inactive) | 98.8% (active)
Cc1nc2c(c(=O)n1CC1CCCO1)c1nc3ccccc3nc1n2CC(C)C (configuration not stated) | 460 | -4.3% (inactive) | 12.6% (inactive) | 107 | -42.3% (inactive) | 96.8 | 1.43 | 1.1 | -2.3 | 9.42% (inactive) | -0.449 (inactive) | -6.4e-05 (inactive) | 0.00602 (inactive) | inactive | 0.529% (inactive) | 20.9% (inactive) | 22.8% (inactive)
CC1(C)S[C@@H]2[C@H](NC(=O)C(C(=O)O)c3ccccc3)C(=O)N2[C@H]1C(=O)O (some centres not stated) | 588 | -12.5% (inactive) | -7.6% (inactive) | 99.1 | -51.3% (inactive) | 138 | 0.424 | 0.193 | -0.471 | 13.3% (inactive) | -0.487 (inactive) | -2.7e-05 (inactive) | 0.00471 (inactive) | inactive | 37.9% (inactive) | -4.51% (inactive) | 13% (inactive)
CC(=O)Oc1cccc2c1C(=O)c1c(OC(C)=O)cc(C(=O)O)cc1C2=O | 646 | 3.9% (inactive) | 6.8% (inactive) | 105 | -52.7% (inactive) | 124 | -1.09 | -1.04 | -0.102 | -9.66% (inactive) | -0.438 (inactive) | -4.5e-05 (inactive) | 0.00622 (inactive) | inactive | -7.39% (inactive) | 4.71% (inactive) | 26.5% (inactive)
O=C(O)Cc1ccc(-c2ccccc2)cc1 | 636 | -3% (inactive) | -7.3% (inactive) | 105 | -30.6% (inactive) | 123 | 1.25 | 0.515 | -0.372 | 19% (inactive) | -0.444 (inactive) | -4.7e-05 (inactive) | 0.00497 (inactive) | inactive | -15% (inactive) | 8.68% (inactive) | 34.8% (inactive)
CNCCCC1c2ccccc2C=Cc2ccccc21 | 583 | -3.3% (inactive) | 10.3% (inactive) | 79.5 | -90.5% (inactive) | 120 | 0.8 | 0.418 | 3.14 | -11.9% (inactive) | -0.496 (inactive) | -5.9e-05 (inactive) | 0.00425 (inactive) | inactive | 7.66% (inactive) and 11.9% (inactive) | 18.5% (inactive) | 41.3% (inactive)
CC[N+](C)(CC)CCOC(=O)C(O)(c1ccccc1)C1CCCCC1 (configuration not stated) | 475 | -3.8% (inactive) | 7.2% (inactive) | 95.4 | -15.1% (inactive) | 111 | -1.3 | -0.403 | 0.0665 | -4.44% (inactive) | -0.515 (inactive) | -2.6e-05 (inactive) | 0.00498 (inactive) | inactive | -14% (inactive) | 2.1% (inactive) | 24.6% (inactive)
